Bioassay records deposited in PubChem BioAssay by National Center for Advancing Translational Sciences (NCATS).
KAT2A inh: inhibitors of human GCN5L2 histone acetyltransferase. Potency, µM (doses to about 58.9 µM), actives largely listed as inhibitors. GCN5L2 HAT assay, ThioGlo1 CoA-SH fluorescence. 0.21% of 390,000 active
Target sequence (Q92830 whole entry, looked up): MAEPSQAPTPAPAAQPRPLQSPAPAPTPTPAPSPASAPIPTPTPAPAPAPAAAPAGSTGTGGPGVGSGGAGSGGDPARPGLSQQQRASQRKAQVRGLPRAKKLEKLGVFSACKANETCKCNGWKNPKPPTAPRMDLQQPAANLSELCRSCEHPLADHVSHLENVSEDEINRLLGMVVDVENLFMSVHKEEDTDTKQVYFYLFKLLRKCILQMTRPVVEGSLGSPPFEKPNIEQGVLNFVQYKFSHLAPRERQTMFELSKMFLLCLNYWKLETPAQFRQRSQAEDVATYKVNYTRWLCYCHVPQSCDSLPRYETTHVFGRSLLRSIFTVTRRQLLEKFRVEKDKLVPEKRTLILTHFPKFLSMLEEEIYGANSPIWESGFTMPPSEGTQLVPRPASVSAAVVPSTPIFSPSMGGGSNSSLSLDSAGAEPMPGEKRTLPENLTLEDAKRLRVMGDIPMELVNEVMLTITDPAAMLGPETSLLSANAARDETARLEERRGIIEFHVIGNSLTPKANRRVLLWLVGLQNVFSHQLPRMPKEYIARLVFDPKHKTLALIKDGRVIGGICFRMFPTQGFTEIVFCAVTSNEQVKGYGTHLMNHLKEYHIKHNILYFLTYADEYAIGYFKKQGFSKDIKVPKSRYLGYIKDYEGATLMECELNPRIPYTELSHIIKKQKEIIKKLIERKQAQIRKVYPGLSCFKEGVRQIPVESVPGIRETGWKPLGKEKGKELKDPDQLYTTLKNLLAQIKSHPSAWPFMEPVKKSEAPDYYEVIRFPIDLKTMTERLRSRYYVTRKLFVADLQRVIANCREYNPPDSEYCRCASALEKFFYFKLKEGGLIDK
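Titration-based screen in which CoA formation is detected via maleimide probe ThioGlo1 (50uM) turning fluorescent on thiol reaction; substrates H3(1-25) 75uM and acetyl-CoA 70uM, GCN5L2 20nM, 20 min incubation at room temperature.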
GLS inhibitor: inhibitors of human glutaminase (GLS); GLS enzymatic activity, qHTS titration; 0.21% of 410,000 active; Potency, µM (top dose mostly 45.5 µM), most hits filed as inhibitors; O94925
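hKGA; 45 mM KH2PO4 pH 8.2 + 0.02% Tween-20; cpd via pin tool; 1 mM Gln soln; GluOx/HRP/Amplex Red; RT 30 min; fluor. t0 & final.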
TrxR1 substrate: substrates of rat thioredoxin reductase 1 | O89049 | purified TrxR1 substrate turnover, NADPH consumption readout | Potency, µM (doses to about 114 µM) | 0.01% of 390,000 active | AID 588456; also: nearly all actives have a fitted effect of over 50% in size
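Rat TrxR1, dispensed at 90 nM, was prereduced with 400 uM NADPH (final) for 5 min at ~22 deg C, then incubated with compound 15 min before 400 uM selenite. A first-read NADPH fluorescence drop versus no-compound background flagged substrates.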
rTrxR1 inhibitor: rat TrxR1 inhibition; recombinant rTrxR1, NADPH fluorescence consumption, selenite substrate; O89049; Potency, µM (highest dose often 114 µM), actives largely listed as inhibitors; 1% of 390,000 active; also: nearly all actives have a fitted effect of over 65% in size
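Rat TrxR1 (90 nM in the dispensed reagent) was pre-reduced with 400 uM NADPH for 5 min at room temperature, then incubated with compound for 15 min. After 400 uM selenite was added, NADPH fluorescence (Ex 340/Em 450 nm) was followed for 8 min.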
Sfp inh: inhibitors of Bacillus subtilis Sfp phosphopantetheinyl transferase; 3.5% of 310,000 active; Potency, µM, most hits filed as inhibitors; Biochemical Sfp PPTase activity, qHTS; AID 1490; Q9F4F7;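 also: the enzyme is Sfp with the accession as filed and its product quenches rhodamine fluorescence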
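Fluorescence-quenching assay: 15 nM Sfp-PPTase preincubated 15 min at room temperature with compound, then 5 uM rhodamine-CoA and 12.5 uM BHQ-2-labelled YbbR peptide added. Fluorescence (ex 525/em 598 nm) read at start and after 30 min; difference gives rate.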
VDR inh: blocks the human vitamin D receptor | P11473 | VDR-SRC2-3 peptide fluorescence polarization, 2 h | Potency, µM, most hits filed as inhibitors | 0.93% of 400,000 active
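Signal is fluorescence polarization, reporting how far test compounds block the interaction of VDR with the SRC2-3 coregulator peptide after a 2 h room-temperature incubation.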
Of the large screens only hits and unclear results are named; the others gave an inactive call. Most compounds without a hit are left out; they make up all but 3.8% or so of the library. Calls follow the shape of the dose curve; as a rule, active = well fitted curve in the direction sought with a large enough effect; inconclusive = small, poorly fitted or top-dose-only effect, or another doubt; inactive = no such curve, though single readings can be large; an effect the other way counts as inactive or inconclusive.

N#CCCn1c2ccccc2c2nc3ccccc3nc21	none
CC1(C(=O)NCc2ccccc2)CCC(=O)N1CCOc1ccccc1 (configuration not stated)	none (no result: KAT2A inh, TrxR1 substrate, rTrxR1 inhibitor, Sfp inh, VDR inh)
CCOC(=O)C1=C(C)N(c2ccccc2)C(=O)/C1=C\c1ccco1	rTrxR1 inhibitor inconclusive, Sfp inh 56µM
CC1(C)CC(=O)C(C(C2=C(O)CC(C)(C)CC2=O)c2cccs2)C(=O)C1 (configuration not stated)	rTrxR1 inhibitor 6.31µM, Sfp inh 22.4µM, VDR inh 50.1µM
O=C(CCl)Nc1ccc(-c2ccccc2)cc1	rTrxR1 inhibitor 11µM
CCCCC1(C)OC(=O)C(=Cc2ccc(-c3ccc(Cl)c(C(=O)O)c3)o2)C(=O)O1 (configuration not stated)	KAT2A inh inconclusive, GLS inhibitor inconclusive, rTrxR1 inhibitor inconclusive, Sfp inh 45µM, VDR inh 22µM
Cc1cc(C)n(-c2nc3ccccc3nc2N2CCN(c3cccc(C)c3C)CC2)n1	none (no result: Sfp inh)
O=C(N/N=C/c1cccnc1)c1ccc(O)cc1	none
Nc1ncnc2c1CCC2	none
CCOc1ccc(-n2c(N)c(C(=O)NCc3ccco3)sc2=S)cc1	KAT2A inh inconclusive, Sfp inh 13µM, VDR inh inconclusive
Cc1ccc(-c2ccc(/C=N/NC(N)=S)o2)cc1	GLS inhibitor inconclusive, Sfp inh 20µM, VDR inh 89.1µM
Cc1ccc(-c2nn(CC(=O)NCc3ccco3)c(=O)c3ccccc23)cc1	Sfp inh inconclusive
CCOc1ccc2c(O)csc2c1	Sfp inh 50µM, VDR inh inconclusive
Cc1ccc(-n2c(=O)c3c(cnn3C)n(Cc3ccc(Cl)cc3)c2=O)cc1	VDR inh 89.1µM (no result: Sfp inh)
COc1ccc(C(=O)NC(=S)NCc2ccccc2)cc1	rTrxR1 inhibitor 22µM, VDR inh inconclusive
COC(=O)c1ccccc1NC(=O)Cc1nc(-c2ccccc2)sc1-c1ccc(C)cc1	none
CN(CCCC1CCCC1)C(=O)CC1C(=O)NCCN1Cc1cccc(F)c1F (configuration not stated)	rTrxR1 inhibitor 39.8µM
Cc1ccc(S(=O)(=O)c2cn(CC(=O)Nc3ccc4c(c3)OCO4)c3ccccc3c2=O)cc1	none (no result: Sfp inh)
Oc1ccc(N=Cc2cc(Br)c(N3CCOCC3)o2)cc1	rTrxR1 inhibitor 31.6µM, Sfp inh 39.8µM
CN(CCO)c1cc(N2CCC3(CC2)OCCO3)c2nonc2c1[N+](=O)[O-]	rTrxR1 inhibitor 28.2µM
CCCn1c(SCC(=O)Nc2cc(S(=O)(=O)N3CCOCC3)ccc2OC)n[nH]c1=O	Sfp inh 39.8µM
CN(CC(=O)NCc1ccc(F)cc1)Cc1cccc(Cl)c1	none
Cc1csc(NC(=O)C2C3C=CC(O3)C2C(=O)O)n1 (configuration not stated)	rTrxR1 inhibitor inconclusive, Sfp inh inconclusive
CCOc1ccc(NC(=O)C2CCCCN2S(=O)(=O)c2ccccc2)cc1 (configuration not stated)	none
COc1cccc(C(=O)OC(C)C(=O)Nc2ccc3c(c2)OCO3)c1 (configuration not stated)	none (no result: Sfp inh)
O=C(O)c1cc([N+](=O)[O-])c(Sc2nc3ccccc3[nH]2)c([N+](=O)[O-])c1	rTrxR1 inhibitor inconclusive, Sfp inh 50.1µM, VDR inh inconclusive
CC(C)(C)n1nc2c(c1NC(=O)Cc1ccc(F)cc1)CSC2	Sfp inh inconclusive
CC(C)c1cc(Nc2cccc(O)c2)cc(C(C)C)c1O	Sfp inh 22.4µM (no result: GLS inhibitor, TrxR1 substrate, rTrxR1 inhibitor, VDR inh)
COc1cc(NC(=S)NC(C)(C)C)c(OC)cc1Cl	none
Fc1ccc(C(c2nnc(-c3ccccc3)o2)N2CCN(c3cccc(Cl)c3)CC2)cc1 (configuration not stated)	none (no result: Sfp inh)
C=CCSc1nnc(N2C(=O)C(O)=C(C(=O)c3ccco3)C2c2ccccc2F)s1 (configuration not stated)	rTrxR1 inhibitor 50.1µM, Sfp inh 17.8µM
Cc1ccc(C(=O)CSc2nc3ccccc3o2)cc1	none
C=C(C1=CCN(S(=O)C(C)(C)C)[C@H]1CCO)c1ccccc1 (some centres not stated)	rTrxR1 inhibitor inconclusive (no result: KAT2A inh, Sfp inh)
CCOc1cccc(NC(=O)/C(C#N)=C/c2cccnc2)c1	VDR inh inconclusive
CCOC(=O)C1=C(O)/C(=C/c2ccccn2)SC1=Nc1ccc(Cl)cc1	Sfp inh 31.6µM
Cc1ccc(-n2cc(CNCCc3ncc(C)[nH]3)c(-c3ccc(F)cc3)n2)cc1	Sfp inh 56.2µM
CCOC(=O)c1cc(-c2ccc(/C=C3/C(=O)NC(=O)C(C#N)=C3C)o2)ccc1Cl	KAT2A inh inconclusive, rTrxR1 inhibitor 10µM, Sfp inh 50µM, VDR inh inconclusive
O=C(Nc1ccc(F)cc1)Nc1cccnc1Cl	none
Cc1cc(C)nc(NC(=O)Cc2ccc(Cl)cc2)c1	Sfp inh inconclusive
CCC1OC(=O)C(C)[C@@H](O[C@H]2C[C@@](C)(OC)C(O)C(C)O2)C(C)[C@@H](O[C@@H]2OC(C)CC(N(C)C)C2O)[C@](C)(O)CC(C)/C(=N\OCOCCOC)[C@H](C)C(O)[C@]1(C)O (some centres not stated)	none (no result: GLS inhibitor, TrxR1 substrate, rTrxR1 inhibitor)
Cc1cc(F)ccc1S(=O)(=O)NCC(c1ccco1)S(=O)(=O)c1cccs1 (configuration not stated)	rTrxR1 inhibitor 1.1µM (no result: Sfp inh)
CCOC(=O)c1c(NC(=S)Nc2ccc(OCC)cc2)sc2c1CCN(C)C2	rTrxR1 inhibitor inconclusive, Sfp inh 16µM
OC(CN1CCN(c2ccccn2)CC1)Cn1c2ccc(Cl)cc2c2cc(Cl)ccc21 (configuration not stated)	rTrxR1 inhibitor inconclusive
COc1ccc(CNc2cc(-c3cccnc3)ncn2)c(OC)c1	KAT2A inh inconclusive, VDR inh 32µM (no result: GLS inhibitor, TrxR1 substrate, rTrxR1 inhibitor)
Cc1ccc(NS(=O)(=O)c2ccc3c(c2)NC(=O)CO3)c(C)c1	none
CNC(=O)/C(C#N)=C\c1ccc(CNS(=O)(=O)c2ccccc2)o1	none
Cn1ccc2c(-c3ccc(C(F)(F)F)cc3)cc3c(c21)C1CCC3C1 (configuration not stated)	none (no result: KAT2A inh, TrxR1 substrate, rTrxR1 inhibitor, Sfp inh, VDR inh)
CCNC(=S)Nc1ccc(OCC)cc1	none
O=C(NCCc1c[nH]c2ccccc12)N[C@@H](Cc1ccccc1)C(=O)O	none
Cc1oc2ncn(C)c(=O)c2c1C(=O)NCc1ccc(Cl)cc1	GLS inhibitor inconclusive (no result: Sfp inh)
COc1ccc(-c2nc3ccc(NC(=O)CO)cc3c(=O)n2Cc2cccc(Cl)c2)cc1COc1ccc(NC(C)=O)cc1	rTrxR1 inhibitor inconclusive (no result: KAT2A inh, GLS inhibitor, Sfp inh)
CCn1cc(CN2CCC(n3nccc3NC(=O)c3ccccc3OC)CC2)cn1	none
O=C(NC(=O)N1CCN(c2cccc(Cl)c2)CC1)c1ccc(Cl)cc1	none
CC(=O)Nc1ccc(S(=O)(=O)Nc2ccc3c(c2)CCC3)cc1	none
COC(=O)c1ccc(CSc2nc(C(F)(F)F)c3c(c2C#N)CCC3)o1	Sfp inh 56.2µM
O=C(/C=C/c1cccc([N+](=O)[O-])c1)c1ccccc1	VDR inh 20µM (no result: KAT2A inh, GLS inhibitor, TrxR1 substrate, rTrxR1 inhibitor)
COc1ccc(C)cc1Nc1n[n+](-c2ccccc2)c(-c2cc([N+](=O)[O-])cc(OC)c2O)s1	Sfp inh 22µM
COc1cc(/C=C2\CC/C(=C\c3cc(OC)c(O)c(OC)c3)C2=O)cc(OC)c1O	rTrxR1 inhibitor inconclusive, Sfp inh 45µM
COc1ccc2cc(S(=O)(=O)N3CCCC(C)C3)ccc2c1 (configuration not stated)	VDR inh 89µM
Cc1ccnc2ccc3ccccc3c12	rTrxR1 inhibitor 89.1µM (no result: KAT2A inh, GLS inhibitor, Sfp inh, VDR inh)
